According to ChEMBL document CHEMBL1157539, “Thousands of chemical starting points for antimalarial lead identification” (Nature, 2010):

Columns and labels:
Assay type in all cases: functional
Plasmodium falciparum [1] = assay: GSK_TCMDC: Inhibition of Plasmodium falciparum 3D7 in whole red blood cells, using parasite LDH activity as an index of growth. Test compounds present at 2uM
Plasmodium falciparum [2] = assay: GSK_TCMDC: Inhibition of Plasmodium falciparum Dd2 in whole red blood cells, using parasite LDH activity as an index of growth. Test compounds present at 2uM
HepG2 = assay: GSK_TCMDC: Percent inhibition of human HepG2 cell line. Test compounds present at 10uM.

Row | Compound | Inhibition (Plasmodium falciparum [1]) | Inhibition (Plasmodium falciparum [2]) | Inhibition (HepG2)
1 | Cc1ccc(Nc2nc(C)cc(Nc3cccc(C#N)c3)n2)cc1 | 100% | 96% | 14%
2 | Cc1cccc2nc(-c3cccc(-c4cccc(NC(=O)c5cnn6cccnc56)c4)c3)[nH]c12 | 100% | 17% | 14%
3 | CCN(CC)CCNc1c2ccc(Cl)cc2nc2ccc(OC)nc12.Cl | 100% | 99% | 20%
4 | O=C1Nc2cccc3c2C1(CCCCN1CCC(c2c(-c4ccc(F)cc4)[nH]c4ccccc24)CC1)CCC3 (stereo not drawn) | 91% | 28% | 25%
5 | COc1ccc(CN2CCC(CNCCc3ccccc3Oc3ccccc3)CC2)cc1.O=C(O)C(F)(F)F | 85% | 56% | 99%
6 | Cn1nc(-c2ccccc2F)c2cc(C(=O)Nc3cccnc3)sc21 | 92% | 82% | 5%
7 | CCCCCCP(=O)(COc1ccc(CCN(CC(O)COc2cccc3[nH]c(C(N)=O)cc23)CC(O)COc2cccc3[nH]c(C(N)=O)cc23)cc1)OCCCC (stereo not drawn) | 99% | 97% | 0%
8 | CC(C)(C)C(=O)Nc1ccc(N2CCN(C(c3ccccc3)c3ccccc3)CC2)c(Cl)c1 | 92% | 94% | 0%
9 | CN1CCN(CC2(Nc3nccc(NCCc4cn(C)c5ccccc45)n3)CCCCC2)CC1 | 91% | 41% | 67%
10 | Cc1cccc2nc(-c3cccc(-c4cccc(NC(=O)CNC(=O)c5ccc(O)cc5)c4)c3)[nH]c12 | 94% | 49% | 9%
11 | O=C(CNc1ccc(Cl)c(S(=O)(=O)N2CCCC2)c1)Nc1ccc(Br)cc1F | 99% | 97% | 18%
12 | O=C(Nc1ccc(OC2CCN(Cc3ccc(F)cc3)CC2)cc1)c1cccs1.O=C(O)C(F)(F)F | 84% | 52% | 6%
13 | O=C(NCCNc1ccnc(Nc2ccc(F)cc2)n1)Nc1ccccc1F | 93% | 4% | 22%
14 | CN(C)CCN(C)Cc1nc(-c2ccc3c(Nc4ccc(Oc5ccccc5)cc4)ccnc3c2)cs1 | 100% | 100% | 27%
15 | O=C(/C=C/c1ccc(Cl)c(Cl)c1)NCCCCCN1CCCC(CNS(=O)(=O)c2cccc(C(F)(F)F)c2)C1 (stereo not drawn) | 92% | 0% | 73%
16 | CN1CCN(c2ccnc3cc4ccccc4cc23)CC1 | 93% | 49% | 11%
